Data taken from PubChem BioAssay (NCI).
This is part of a sample that, as a whole, favours compounds with a hit. Of some 83,000 tested, about 20% had one in any assay.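 Single-dose data. Exposure time 48 hours. Values below 10 considered active.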 Activity calls are given as the source filed them.

Legend:
Test in all cases: NCI-60 one-dose screen, 48 h (100 = growth as untreated, 0 = no growth, -100 = all killed)
[1] = tested on: NCI-H23 lung; conditions: 10 µM unless noted
[2] = tested on: NCI-H226 lung; conditions: 10 µM unless noted
[3] = tested on: NCI-H322M lung; conditions: 10 µM unless noted
[4] = tested on: HOP-62 NSCLC; conditions: 10 µM unless noted
[5] = tested on: NCI-H460 lung; conditions: 10 µM unless noted
[6] = tested on: HOP-92 NSCLC; conditions: 10 µM unless noted
[7] = tested on: NCI-H522 lung; conditions: 10 µM
[8] = tested on: 786-0 renal; conditions: 10 µM unless noted
[9] = tested on: COLO 205 colon; conditions: 10 µM unless noted
[10] = tested on: DU-145 prostate; conditions: 10 µM unless noted
[11] = tested on: K-562 leukemia; conditions: 10 µM unless noted
[12] = tested on: MALME-3M melanoma; conditions: 10 µM unless noted
[13] = tested on: MDA-MB-231 breast; conditions: 10 µM unless noted
[14] = tested on: RXF 393 renal; conditions: 10 µM unless noted
[15] = tested on: SF-268 CNS; conditions: 10 µM unless noted
[16] = tested on: SF-295 CNS; conditions: 10 µM unless noted
[17] = tested on: SF-539 CNS; conditions: 10 µM unless noted
[18] = tested on: UACC-257 melanoma; conditions: 10 µM unless noted
[19] = tested on: M14 melanoma; conditions: 10 µM unless noted

Measured: growth

CC(C)Sc1nc(Cl)c(C#N)c(-c2ccc(F)cc2)n1
inactive: [1] 100% | [2] 103% | [3] 102% | [4] 109% | [5] 113% | [6] 92.2% | [7] 86.8% | [8] 96.4% | [9] 115% | [10] 113% | [11] 16.2% | [12] 100% | [13] 111% | [14] 116% | [15] 106% | [16] 108% | [17] 96.5% | [18] 118% | [19] 94.5%

Cc1c2oc3c(C)ccc(C(=O)OC(C)C4NC(=O)C(C(C)C)N(C)C(=O)CN(C)C(=O)C5CCCN5C(=O)C(C(C)C)NC4=O)c3nc-2c(C(=O)OC(C)C2NC(=O)C(C(C)C)N(C)C(=O)CN(C)C(=O)C3CCCN3C(=O)C(C(C)C)NC2=O)c(N)c1=O (stereo not drawn)
active: [1] -7.25% | [2] -40.7% | [3] 1.84% | [4] -20.4% | [5] 5.45% | [6] -15.7% | [7] -60.1% | [8] -11.9% | [9] -63.8% | [11] 5.53% | [12] -37.6% | [13] 3.61% | [14] -78.5% | [15] -5.9% | [16] -9.17% | [17] -11.4% | [19] -55.7%
inactive: [10] 11.4%

CCN(Cc1cccc(S(=O)(=O)[O-])c1)c1ccc(C(=C2C=CC(=[N+](CC)Cc3cccc(S(=O)(=O)O)c3)C=C2)c2ccccc2S(=O)(=O)O)cc1
inactive: [1] 97.3% | [2] 93.8% | [3] 98.1% | [4] 99.3% | [5] 107% | [6] 87.3% | [7] 99.4% | [8] 92.7% | [9] 107% | [10] 107% | [11] 90.8% | [12] 118% | [13] 100% | [14] 106% | [15] 94.6% | [16] 94.5% | [17] 97.4% | [19] 98.4%

CC(C)Sc1nc(-c2ccc(Br)cc2)c(C#N)c(N2CCCCC2)n1
inactive: [1] 110% | [2] 100% | [3] 93.7% | [4] 115% | [5] 104% | [6] 105% | [7] 99.3% | [8] 82.7% | [9] 135% | [10] 109% | [11] 116% | [12] 94.1% | [13] 90.9% | [14] 110% | [15] 103% | [16] 96.7% | [17] 104% | [18] 109% | [19] 104%

CC1CN(/N=C/c2ccc([N+](=O)[O-])o2)C(=N)O1 (stereo not drawn)
inactive: [1] 97.1% | [2] 96.3% | [3] 117% | [4] 103% | [5] 96% | [6] 88.8% | [7] 87.8% | [8] 108% | [9] 113% | [10] 121% | [11] 108% | [12] 78.8% | [13] 102% | [14] 102% | [15] 90.1% | [16] 88.9% | [17] 96.9% | [18] 99.5% | [19] 106%

N#Cc1c(-c2ccc(F)cc2)n2c(nc1=O)SC(=O)C2=O
inactive: [1] 98.6% | [2] 87.2% | [3] 104% | [4] 120% | [5] 101% | [6] 96.6% | [7] 103% | [8] 100% | [9] 134% | [10] 124% | [11] 108% | [12] 90.8% | [13] 114% | [14] 96.5% | [15] 93.4% | [16] 103% | [17] 115% | [18] 85.8% | [19] 105%

O=C(/C=C/c1cccc(O)c1)c1cccc(-n2cc(-c3ccccc3)[nH]c2=O)c1
inactive: [1] 14.4% | [3] 21.4% | [4] 16.9% | [5] 34.8% | [6] 26.7% | [9] 83.8% | [16] 64.8% | [18] 95.6% | [19] 64.5%
active: [2] 3.79% | [7] -21.8% | [8] -59.7% | [10] -16.9% | [11] 1.71% | [12] 0.0704% | [13] -5.57% | [14] -62.4% | [15] 7.61% | [17] -27.4%

CCOC(=O)c1sc(NC(=O)COc2cccc(/C=C3\CCc4cc(OC)ccc4C3=O)c2)nc1C
inactive: [1] 89.5% | [2] 85.2% | [3] 99.8% | [4] 96.5% | [5] 80.8% | [6] 72.5% | [7] 43.9% | [8] 88.1% | [9] 135% | [12] 77.1% | [13] 89.2% | [15] 69.4% | [16] 90.3% | [17] 26.4% | [18] 84.2% | [19] 89%
active: [11] 5.6%
